Reference: PubChem BioAssay AID1159580 (chemical genetic matrix, 2015)
“And” between values parts separate entries of the source, which are not always exact repeats. Equal values may be shown once. Among all 5,500 compounds or so, about 2,000 (36%) were called active. About 18% were inconclusive and are not listed. Rule as the data show it: active = normalized growth mostly below about 0.91 (no sharp cut-off); inconclusive = no clear call, values can overlap the other calls; inactive = mostly above about 0.92. The list shows a part of the results. Some structures have more than one record in an assay (separate samples or runs), and their calls can disagree.

Assay: chemical genetic growth profiling, strain panel (AID 1159580);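 also: tested at 20 µM; growth read once vehicle control cultures reached saturation at 30 °C; 1 = growth at the plate median or of vehicle wells; lower values mean less growth of the strain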
Conditions: S. cerevisiae deletion strains, growth OD

Measured: normalized growth

C[C@](N)(Cc1ccc(O)cc1)C(=O)O
inactive: locus YAL021C, strain ccr4, stronger effect = lower value 1 | locus YAL026C, strain drs2, stronger effect = lower value 0.999 | locus YAL030W, strain snc1, stronger effect = lower value 0.998 | locus YBL061C, strain skt5, stronger effect = lower value 0.993 | locus YBR009C, strain hhf1, stronger effect = lower value 0.993 | locus YBR023C, strain chs3, stronger effect = lower value 0.996 | locus YBR171W, strain sec66, stronger effect = lower value 0.998 | locus YBR231C, strain swc5, stronger effect = lower value 1 | locus YBR279W, strain paf1, stronger effect = lower value 1 | locus YCL011C, strain gbp2, stronger effect = lower value 1 | locus YCL016C, strain dcc1, stronger effect = lower value 0.986 | locus YCL061C, strain MRC1, stronger effect = lower value 1 | locus YCL069W, strain vba3, stronger effect = lower value 0.997 | locus YCR088W, strain abp1, stronger effect = lower value 0.99 | locus YDL005C, strain med2, stronger effect = lower value 0.989 | locus YDL040C, strain nat1, stronger effect = lower value 0.991 | locus YDR001C, strain nth1, stronger effect = lower value 0.986 | locus YDR069C, strain doa4, stronger effect = lower value 1 | locus YDR137W, strain rgp1, stronger effect = lower value 0.991 | locus YDR159W, strain sac3, stronger effect = lower value 0.991 | locus YDR195W, strain ref2 0.971 | locus YDR297W, strain sur2, stronger effect = lower value 0.996 | locus YDR334W, strain swr1, stronger effect = lower value 0.997 | locus YDR335W, strain msn5, stronger effect = lower value 0.995 | locus YDR392W, strain spt3, stronger effect = lower value 0.923 | locus YEL003W, strain gim4, stronger effect = lower value 1 | locus YEL037C, strain rad23, stronger effect = lower value 0.999 | locus YEL061C, strain CIN8 (second series), stronger effect = lower value 0.992 | locus YER015W, strain faa2, stronger effect = lower value 1 | locus YER016W, strain bim1, stronger effect = lower value 0.993 | locus YER111C, strain swi4, stronger effect = lower value 1 | locus YER155C, strain BEM2 (second series), stronger effect = lower value 0.983 | locus YFR010W, strain ubp6, stronger effect = lower value 1 | locus YGL167C, strain pmr1, stronger effect = lower value 0.994 | locus YGL173C, strain kem1, stronger effect = lower value 1.01 | locus YGL227W, strain vid30, stronger effect = lower value 0.992 | locus YGL240W, strain doc1, stronger effect = lower value 1.01 | locus YGL253W, strain hxk2, stronger effect = lower value 0.999 | locus YHR013C, strain ard1, stronger effect = lower value 0.954 | locus YHR027C, strain rpn1, stronger effect = lower value 0.997 | locus YHR030C, strain SLT2, stronger effect = lower value 1.03 | locus YHR079C, strain IRE1, stronger effect = lower value 1.04 | locus YHR142W, strain chs7, stronger effect = lower value 1.01 | locus YJL092W, strain hpr5, stronger effect = lower value 0.998 | locus YJL095W, strain BCK1 (second series), stronger effect = lower value 0.997 | locus YJL095W, strain BCK1, stronger effect = lower value 1.05 | locus YJL115W, strain asf1, stronger effect = lower value 0.99 | locus YJL129C, strain trk1, stronger effect = lower value 1.01 | locus YJL154C, strain vps35, stronger effect = lower value 1 | locus YJL164C, strain tpk1, stronger effect = lower value 0.999 | locus YJL166W, strain qcr8, stronger effect = lower value 1 | locus YJL187C, strain SWE1, stronger effect = lower value 0.999 | locus YJR066W, strain TOR1, stronger effect = lower value 1.01 | locus YKL160W, strain elf1, stronger effect = lower value 1.01 | locus YKR026C, strain gcn3, stronger effect = lower value 0.98 | locus YKR091W, strain srl3, stronger effect = lower value 0.992 | locus YLL001W, strain dnm1, stronger effect = lower value 1.01 | locus YLL026W, stronger effect = lower value 0.996 | locus YLL041C, strain sdh2, stronger effect = lower value 0.997 | locus YLR027C, strain aat2, stronger effect = lower value 1 | locus YLR113W, strain HOG1, stronger effect = lower value 1.01 | locus YLR221C, strain rsa3, stronger effect = lower value 0.997 | locus YLR258W, strain gsy2, stronger effect = lower value 0.993 | locus YLR262C, strain YPT6 (second series), stronger effect = lower value 1.01 | locus YLR320W, strain mms22, stronger effect = lower value 1.01 | locus YLR342W, strain FKS1, stronger effect = lower value 0.998 | locus YLR357W, strain rsc2, stronger effect = lower value 0.982 | locus YLR370C, strain arc18, stronger effect = lower value 1 | locus YLR384C, strain iki3, stronger effect = lower value 0.994 | locus YML120C, strain ndi1, stronger effect = lower value 1.03 | locus YMR058W, strain fet3, stronger effect = lower value 1 | locus YMR125W, strain sto1, stronger effect = lower value 0.995 | locus YMR129W, stronger effect = lower value 0.986 | locus YMR205C, strain PFK2, stronger effect = lower value 0.984 | locus YMR231W, strain pep5, stronger effect = lower value 0.999 | locus YNL071W, strain lat1, stronger effect = lower value 1.01 | locus YNL183C, strain NPR1, stronger effect = lower value 1.02 | locus YNL209W, strain ssb2, stronger effect = lower value 1.01 | locus YNL248C, strain rpa49, stronger effect = lower value 1.02 | locus YNL322C, strain KRE1 (second series), stronger effect = lower value 0.986 | locus YNR049C, strain mso1, stronger effect = lower value 0.989 | locus YOR001W, strain rrp6, stronger effect = lower value 1 | locus YOR070C, strain gyp1, stronger effect = lower value 0.988 | locus YOR080W, strain dia2, stronger effect = lower value 0.99 | locus YOR083W, strain WHI5, stronger effect = lower value 1.01 | locus YOR106W, strain vam3, stronger effect = lower value 1 | locus YOR231W, strain MKK1, stronger effect = lower value 1.05 | locus YOR265W, strain rbl2, stronger effect = lower value 0.999 | locus YOR270C, strain vph1, stronger effect = lower value 1.01 | locus YOR290C, strain snf2, stronger effect = lower value 0.926 | locus YPL051W, strain arl3, stronger effect = lower value 1.01 | locus YPL078C, strain atp4, stronger effect = lower value 1.01 | locus YPL106C, strain sse1, stronger effect = lower value 0.993 | locus YPL240C, strain hsp82, stronger effect = lower value 1.01 | locus YPL256C, strain CLN2, stronger effect = lower value 1.05

CC(N)(Cc1ccc(O)c(O)c1)C(=O)O (stereo unspecified)
inactive: locus YAL013W, strain DEP1, stronger effect = lower value 0.956 | locus YAL040C, strain CLN3, stronger effect = lower value 0.961 and 1 | locus YDR363W, strain ESC2, stronger effect = lower value 1.02 and 1.01 | locus YER002W, strain NOP16, stronger effect = lower value 1.01 | locus YGR078C, strain PAC10, stronger effect = lower value 1.01 and 0.992 | locus YGR229C, strain SMI1, stronger effect = lower value 0.862 | locus YJR075W, strain HOC1, stronger effect = lower value 0.984 and 0.975 | locus YMR263W, strain SAP30, stronger effect = lower value 1.01 | locus YNL153C, strain GIM3, stronger effect = lower value 0.971 | locus YNL175C, strain NOP13, stronger effect = lower value 1.01 and 1 | locus YNL197C, strain WHI3, stronger effect = lower value 1.01 | locus YNL224C, strain SQS1, stronger effect = lower value 1.01 | locus YNL322C, strain KRE1, stronger effect = lower value 1.02 and 1.01 | locus YOR083W, strain WHI5 (second series), stronger effect = lower value 1.01 and 0.993 | locus YPL055C, strain LGE1, stronger effect = lower value 0.943
0.914 (active) and 0.963 (inactive): locus YCL061C, strain MRC1 (second series), stronger effect = lower value
